For assay [1], the system named is Sodium/Iodide Symporter (NIS), SLC5A5 (gene 6528). The assay is described as follows: CPHEA_Stoker_NIS_Inhibition_RAIU: CPHEA's Radioactive Iodide Uptake (RAIU) Assay for Sodium/Iodide Symporter (NIS) Inhibition, Stoker and Laws Labs (AID 2283841). In a few lines:
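hNIS-HEK293T-EPA cells incubated 2 h at room temperature with compound (0.001–100 uM, 0.5% DMSO) and 329 pM final 125I in HBSS/10 mM HEPES, pH 7.4. Intracellular 125I counted; normalised to DMSO maximal uptake, triplicate, three biological replicates.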

Assay [2] can be described thus: CPHEA_Stoker_NIS_Cytotoxicity: Cytotoxicity Assessment for CPHEA's Radioactive Iodide Uptake (RAIU) Assay for Sodium/Iodide Symporter (NIS) Inhibition, Stoker and Laws Labs (AID 2283897).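 For AC50: active means loss of ATP signal versus DMSO meaning cytotoxicity.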 In a few lines:
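hNIS-HEK293T-EPA cells, human NIS expressed in HEK293T, treated 2 h with chemicals (0.001–100 uM, 0.5% final DMSO). ATP content read by CellTiter-Glo luminescence; loss of signal analysed relative to DMSO.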

Assay [3] can be described thus: CEETOX_H295R_11DCORT_noMTC: CeeTox H295R High-throughput Steroidogenesis Assay for 11-Deoxycortisol (11DCORT), maximum tolerated concentration (MTC) filtered results only (AID 2283911; active = hit-call score of the fitted dose curve at least 0.9, where 1 is the maximum; inactive = score below 0.9). To be noted: actives raise or lower the signal. In a few lines: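 H295R, OECD 456-based; 10 uM forskolin 48 h → compound (0.1% DMSO) 48 h → medium extracted, 11DCORT by LC-MS/MS. Gain/loss vs DMSO control, all concentrations kept regardless of MTT viability.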

Assay [4] can be described thus: CEETOX_H295R_OHPREG_noMTC: CeeTox H295R High-throughput Steroidogenesis Assay for OH-Pregnenolone (OHPREG), maximum tolerated concentration (MTC) filtered results only (AID 2283912; active = hit-call score of the fitted dose curve at least 0.9, where 1 is the maximum; inactive = score below 0.9). To be noted: actives raise or lower the signal. In a few lines:
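Steroidogenesis in H295R cells (OECD 456, modified): after 48 h forskolin priming and 48 h chemical treatment, secreted 17alpha-hydroxypregnenolone is measured by HPLC-MS/MS. Activity is fitted in both directions against DMSO; concentrations are not filtered by MTT-based MTC.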

Assay [5] in a line: CEETOX_H295R_OHPROG_noMTC: CeeTox H295R High-throughput Steroidogenesis Assay for OH-Progesterone (OHPROG), maximum tolerated concentration (MTC) filtered results only (AID 2283914; active = hit-call score of the fitted dose curve at least 0.9, where 1 is the maximum; inactive = score below 0.9). The settings on record: actives raise or lower the signal. In a few lines: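 Forskolin 10 uM, 48 h prestim → test cmpd in DMSO (0.1% final), 48 h → medium MTBE extraction → LC-MS/MS quant of 17alpha-OH-progesterone. Bidirectional fit vs DMSO; no MTT-based MTC filtering.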

Assay [6] in a line: CEETOX_H295R_ANDR_noMTC: CeeTox H295R High-throughput Steroidogenesis Assay for Androstenedione (ANDR), maximum tolerated concentration (MTC) filtered results only (AID 2283915; active = hit-call score of the fitted dose curve at least 0.9, where 1 is the maximum; inactive = score below 0.9). The settings on record: actives raise or lower the signal. In a few lines:
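H295R cells, passage 10 or below, prestimulated 48 h with 10 uM forskolin, then exposed 48 h to chemical in 0.1% DMSO. Medium androstenedione extracted with MTBE, quantified by HPLC-MS/MS; concentrations not MTC-filtered; bidirectional fit versus DMSO.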

The nature of assay [7]: CEETOX_H295R_CORTISOL_noMTC: CeeTox H295R High-throughput Steroidogenesis Assay for Cortisol, maximum tolerated concentration (MTC) filtered results only (AID 2283916; active = hit-call score of the fitted dose curve at least 0.9, where 1 is the maximum; inactive = score below 0.9). The settings on record: actives raise or lower the signal. In a few lines: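 Cortisol secretion measured by LC-MS/MS after 48 h chemical treatment (final 0.1% DMSO) of forskolin-primed (10 uM, 48 h) H295R cells; gain or loss fitted relative to DMSO, without maximum-tolerated-concentration filtering.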

Assay [8] can be described thus: CEETOX_H295R_CORTIC_noMTC: CeeTox H295R High-throughput Steroidogenesis Assay for Corticosterone (CORTIC), maximum tolerated concentration (MTC) filtered results only (AID 2283917; active = hit-call score of the fitted dose curve at least 0.9, where 1 is the maximum; inactive = score below 0.9). The settings on record: actives raise or lower the signal. In a few lines:
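Following OECD 456 with minor changes, H295R cultures received 10 uM forskolin for 48 h, then test chemical at 0.1% DMSO for 48 h. Media steroids were extracted and measured by LC-MS/MS.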

A short description of assay [9]: CEETOX_H295R_DOC_noMTC: CeeTox H295R High-throughput Steroidogenesis Assay for DOC, maximum tolerated concentration (MTC) filtered results only (AID 2283918; active = hit-call score of the fitted dose curve at least 0.9, where 1 is the maximum; inactive = score below 0.9). The settings on record: actives raise or lower the signal. An outline of the steps:
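11-Deoxycorticosterone secreted by human adrenal H295R cells quantified by HPLC-MS/MS after 48 h chemical exposure (0.1% DMSO), following 48 h 10 uM forskolin prestimulation. Concentrations not filtered by MTT-derived MTC; bidirectional fitting.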

Assay [10] can be described thus: CEETOX_H295R_ESTRADIOL_noMTC: CeeTox H295R High-throughput Steroidogenesis Assay for Estradiol, maximum tolerated concentration (MTC) filtered results only (AID 2283919; active = hit-call score of the fitted dose curve at least 0.9, where 1 is the maximum; inactive = score below 0.9). The settings on record: actives raise or lower the signal. An outline of the steps:
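H295R human adrenal cells pre-stimulated 48 h with 10 uM forskolin, then exposed 48 h to chemical (0.1% DMSO final). Estradiol in medium measured by HPLC-MS/MS after MTBE extraction and dansyl derivatization; bidirectional fit versus DMSO, concentrations not MTT-filtered.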

Assay [11] can be described thus: CEETOX_H295R_PROG_noMTC: CeeTox H295R High-throughput Steroidogenesis Assay for Progesterone (PROG), maximum tolerated concentration (MTC) filtered results only (AID 2283920; active = hit-call score of the fitted dose curve at least 0.9, where 1 is the maximum; inactive = score below 0.9). The settings on record: actives raise or lower the signal. An outline of the steps:
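H295R cells; forskolin 10 uM x 48 h prestim; test cpd 48 h, 0.1% DMSO final; media progesterone via LC-MS/MS; bidirectional fit vs DMSO; no MTT-based MTC filter applied.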

A short description of assay [12]: CEETOX_H295R_ESTRONE_noMTC: CeeTox H295R High-throughput Steroidogenesis Assay for Estrone, maximum tolerated concentration (MTC) filtered results only (AID 2283921; active = hit-call score of the fitted dose curve at least 0.9, where 1 is the maximum; inactive = score below 0.9). The settings on record: actives raise or lower the signal. In a few lines: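 H295R cells prestimulated 48 h with 10 uM forskolin, then exposed 48 h to chemical in 0.1% DMSO; medium estrone measured by HPLC-MS/MS after MTBE extraction and dansyl derivatization, fitted bidirectionally versus DMSO without MTT-based MTC filtering.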

A short description of assay [13]: CEETOX_H295R_TESTO_noMTC: CeeTox H295R High-throughput Steroidogenesis Assay for Testosterone (TESTO), maximum tolerated concentration (MTC) filtered results only (AID 2283924; active = hit-call score of the fitted dose curve at least 0.9, where 1 is the maximum; inactive = score below 0.9). The settings on record: actives raise or lower the signal. An outline of the steps: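 H295R cells prestimulated 48 h with 10 uM forskolin, then exposed 48 h to chemicals in 0.1% DMSO final. Testosterone in medium quantified by MTBE extraction and HPLC-MS/MS; bidirectional fit versus DMSO, concentrations […] filtered by MTT-based maximum tolerated concentration.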

The target of the next assay is PGR (gene 5241) (UniProt P06401). The assay is described as follows: TOX21_PR_BLA_Followup_Antagonist_ratio: Tox21 HEK293 Progesterone Receptor (PR) Antagonism Beta-lactamase Follow-Up Assay, Ratio (AID 2283934). An outline of the steps:
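PR-UAS-bla HEK293T cells, 3,000/well in 2% charcoal-stripped FBS, given compound plus 1nM R5020 agonist for 16 hr at 37C. Beta-lactamase FRET substrate 2 hours, ratio cleaved/uncleaved fluorescence; viability by CellTiter-Glo in same wells.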

Assay [14] is described as follows: TOX21_PR_BLA_Followup_Agonist_viability: Viability Assessment in the Tox21 HEK293 Progesterone Receptor (PR) Agonism Beta-lactamase Follow-Up Assay (AID 2283935).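 Note: signal loss means lower viability so actives are cytotoxic.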 In a few lines: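 PR-UAS-bla HEK293T cells in 2% charcoal-stripped FBS medium, plated 6 hr before compound addition, exposed 16 hr at 37C. Viability read by CellTiter-Glo ATP luminescence after 30 min at room temperature, in the same wells as the beta-lactamase readout.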

Assay [15] is described as follows: TOX21_PR_BLA_Followup_Antagonist_viability: Viability Assessment in the Tox21 HEK293 Progesterone Receptor (PR) Antagonism Beta-lactamase Follow-Up Assay (AID 2283936).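 Note: hits lower the luminescence signal meaning cytotoxicity.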 An outline of the steps:
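PR-UAS-bla HEK293T cells (3,000/well, 2% charcoal-stripped FBS) given compound plus R5020 agonist, 16 h at 37C. CellTiter-Glo added after bla read, 30 min at room temperature; luminescence loss indicates cytotoxicity.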

The subject of assay [16] is turtle Thyroid Hormone Receptor, alpha (TRa), gene 101949057. The assay can be described thus: ATG_trTRa_XSP2: Attagene TRANS-FACTORIAL Multi-Species (XSP1) HepG2 Assay for turtle Thyroid Hormone Receptor, alpha (TRa) (AID 2283834).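 Note: hits raise reporter mRNA over the DMSO baseline so AC50 marks activators.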 In a few lines: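 Readout: reporter mRNA induction, fluorescence after RT-PCR, HpaI digestion and capillary electrophoresis. Transiently transfected HepG2, exogenous NR-Gal4 chimera driving GAL4-UAS reporter, 24 h compound exposure. Activity fitted upward relative to DMSO baseline.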

Assay [17] can be described thus: ATG_M_61_XSP2: Attagene TRANS-FACTORIAL Multi-Species (XSP2) HepG2 Assay for M61 Transcription Factor (Internal Marker) (AID 2283835; active = hit-call score of the fitted dose curve at least 0.9, where 1 is the maximum; inactive = score below 0.9;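 note: reporter mRNA of an internal background marker read by RT-PCR and capillary electrophoresis; active means a rise in signal above the DMSO baseline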). An outline of the steps: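 First, HepG2 cells are transfected with reporter units under GAL4-UAS control. Next, chemicals are applied for 24 h. Then total RNA is reverse-transcribed, amplified, fluorescently labelled and sized by capillary electrophoresis, with gain of signal scored against DMSO.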

The target in assay [18] is zebrafish Thyroid Hormone Receptor beta (TRb), thrb (gene 30607) (UniProt Q9PVE4). The assay can be described thus: ATG_zfTRb_XSP2: Attagene TRANS-FACTORIAL Multi-Species (XSP1) HepG2 Assay for zebrafish Thyroid Hormone Receptor beta (TRb) (AID 2283836). An outline of the steps:
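HepG2 cells transiently transfected with chimeric zebrafish TRb-GAL4 reporter units, dosed 24 h with 3 nM 6-alpha-fluorotestosterone and 1.5 nM norgestrel present. Reporter mRNA quantified by RT-PCR and capillary electrophoresis; gain fitted against DMSO.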

Assay [19] concerns the target human Thyroid hormone Receptor beta (TRb), THRB (gene 7068) (UniProt P10828). The assay is described as follows: ATG_hTRb_XSP2: Attagene TRANS-FACTORIAL Multi-Species (XSP2) HepG2 Assay for human Thyroid hormone Receptor beta (TRb) (AID 2283840).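 Note: actives raise reporter mRNA so potency reflects agonist-like gain of signal.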 In a few lines: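 Read-out: reporter mRNA induction (RT-PCR, 6-FAM labeling, capillary electrophoresis), gain-of-signal relative to DMSO baseline. Transiently transfected HepG2 TRANS multiplex (NR-Gal4 chimeras, GAL4-UAS reporters), 24 h chemical exposure; medium contained 3 nM 6-alpha-fluorotestosterone plus 1.5 nM norgestrel.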

Records with an inconclusive call do not appear. Calls of active or inactive are those of the source. Rule for the calls, unless noted: active = hit-call score of the fitted dose curve at least 0.9, where 1 is the maximum; inconclusive = response in the unintended direction; inactive = score below 0.9.

Chain of PGR (gene 5241) (P06401 whole entry, looked up): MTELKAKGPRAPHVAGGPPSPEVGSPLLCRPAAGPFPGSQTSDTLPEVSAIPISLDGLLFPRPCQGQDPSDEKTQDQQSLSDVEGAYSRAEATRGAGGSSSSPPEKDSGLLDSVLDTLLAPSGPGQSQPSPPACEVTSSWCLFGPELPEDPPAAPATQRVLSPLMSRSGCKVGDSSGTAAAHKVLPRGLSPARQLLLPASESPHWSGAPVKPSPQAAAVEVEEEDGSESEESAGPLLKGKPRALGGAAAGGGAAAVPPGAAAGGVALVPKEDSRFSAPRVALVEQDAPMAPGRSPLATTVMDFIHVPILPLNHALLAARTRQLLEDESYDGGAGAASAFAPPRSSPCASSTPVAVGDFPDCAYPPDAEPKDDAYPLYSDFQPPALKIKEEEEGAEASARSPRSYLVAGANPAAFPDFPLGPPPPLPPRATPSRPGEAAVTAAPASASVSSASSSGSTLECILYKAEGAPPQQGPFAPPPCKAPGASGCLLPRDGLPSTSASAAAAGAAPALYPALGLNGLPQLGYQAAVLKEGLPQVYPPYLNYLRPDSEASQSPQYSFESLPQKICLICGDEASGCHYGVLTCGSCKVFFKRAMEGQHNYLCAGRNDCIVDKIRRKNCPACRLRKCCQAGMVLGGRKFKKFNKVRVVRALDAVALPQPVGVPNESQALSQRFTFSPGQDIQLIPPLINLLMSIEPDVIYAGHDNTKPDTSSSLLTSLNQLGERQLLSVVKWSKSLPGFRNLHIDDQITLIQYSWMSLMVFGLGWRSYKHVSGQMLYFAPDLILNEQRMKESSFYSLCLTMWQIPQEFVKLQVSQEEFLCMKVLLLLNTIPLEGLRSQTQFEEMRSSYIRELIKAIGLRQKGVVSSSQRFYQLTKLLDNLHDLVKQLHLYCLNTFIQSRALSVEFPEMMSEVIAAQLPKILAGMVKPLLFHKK
Chain of human Thyroid hormone Receptor beta (TRb), THRB (gene 7068) (P10828 whole entry, looked up, the tested form may be a part): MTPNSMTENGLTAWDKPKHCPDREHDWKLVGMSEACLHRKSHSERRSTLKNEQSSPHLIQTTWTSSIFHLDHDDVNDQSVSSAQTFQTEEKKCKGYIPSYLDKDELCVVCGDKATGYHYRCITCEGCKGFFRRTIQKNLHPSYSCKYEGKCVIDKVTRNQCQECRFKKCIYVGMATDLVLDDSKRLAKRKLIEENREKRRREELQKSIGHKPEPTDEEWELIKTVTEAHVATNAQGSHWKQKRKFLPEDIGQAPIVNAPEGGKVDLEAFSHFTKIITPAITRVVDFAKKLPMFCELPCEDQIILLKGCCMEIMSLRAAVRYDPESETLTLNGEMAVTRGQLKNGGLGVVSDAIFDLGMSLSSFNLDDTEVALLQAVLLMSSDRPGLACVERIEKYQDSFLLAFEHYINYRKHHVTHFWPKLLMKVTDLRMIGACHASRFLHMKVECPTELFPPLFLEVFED
Chain of zebrafish Thyroid Hormone Receptor beta (TRb), thrb (gene 30607) (Q9PVE4 whole entry, looked up, the tested form may be a part): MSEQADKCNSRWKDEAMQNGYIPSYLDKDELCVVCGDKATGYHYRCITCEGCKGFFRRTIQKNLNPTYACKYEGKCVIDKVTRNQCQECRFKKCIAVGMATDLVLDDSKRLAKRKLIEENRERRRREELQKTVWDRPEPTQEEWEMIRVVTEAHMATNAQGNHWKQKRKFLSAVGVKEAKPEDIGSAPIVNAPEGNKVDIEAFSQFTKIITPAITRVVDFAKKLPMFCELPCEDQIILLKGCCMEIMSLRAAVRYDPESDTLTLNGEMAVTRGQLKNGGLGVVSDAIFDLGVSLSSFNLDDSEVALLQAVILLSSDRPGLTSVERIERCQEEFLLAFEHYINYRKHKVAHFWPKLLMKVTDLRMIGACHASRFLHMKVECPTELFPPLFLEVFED

Take `O=C(O)CCC(F)(F)C(F)(F)C(F)(F)C(F)(F)C(F)(F)F`: the outcome in assay [1] was inactive.
Regarding `NC(=NCCCCCCN=C(N)/N=C(\N)Nc1ccc(Cl)cc1)/N=C(\N)Nc1ccc(Cl)cc1`, the result in [1] was inactive. In addition, the AC50 (commonly the concentration at which the activity in the assay is half-maximal) in assay [2] was 87 µM (active).
As to `O=C(CCCN1CCC(O)(c2ccc(Cl)cc2)CC1)c1ccc(F)cc1`, the result in assay [2] was inactive.
With `CC(C)c1c(C(=O)Nc2ccccc2)c(-c2ccccc2)c(-c2ccc(F)cc2)n1CC[C@@H](O)C[C@@H](O)CC(=O)O`, the result in assay [1] and in [2] was inactive.
With `C/C=C/C(=O)C1=C(C)CCCC1(C)C`, the result in assay [3], in [4], in assay [7], in assay [8], in assay [10] and in assay [12] was inactive. Further, in [13], the call was inactive. Further, the AC50 in assay [5] is 37.1 µM (active); in assay [6], 31.3 µM (active); in [9] it was 12.2 µM (active); in assay [11], 10.6 µM (active).
As for `Cc1[nH]nc2c1N=C(c1ccccc1Cl)c1cc([N+](=O)[O-])ccc1N2`, the result in assay [1] and in [2] was inactive.
Turning to `CCCCC(CC)C(=O)O` (centres undefined), the result in assay [1] and in [2] was inactive.
For the compound `C[C@]12CC[C@@H]3c4ccc(O)cc4CC[C@H]3[C@@H]1CC[C@@H]2OC(=O)CCC1CCCC1`, the AC50 with PGR (gene 5241) is 1.01 µM (active). For the same compound, the compound was called inactive in assay [14] and in assay [15].
Take `O=C(O)C(=O)O`: the outcome in [1] and in assay [2] was inactive.
Regarding `CCCCCCc1ccc(N)cc1`, the outcome in assay [1] and in assay [2] was inactive.
`O=C1OC2(c3ccccc31)c1cc(I)c(O)c(I)c1Oc1c2cc(I)c(O)c1I`: the AC50 in assay [1] is 0.248 µM (active). Also, the outcome in [2] was inactive.
As for `CN(CCO)S(=O)(=O)C(F)(F)C(F)(F)C(F)(F)C(F)(F)C(F)(F)C(F)(F)C(F)(F)C(F)(F)F`, in assay [1], the outcome was inactive.
On the same count and under the same terms, next, `O=C(O)C(F)(F)OC(F)(F)C(F)(F)OC(F)(F)C(F)(F)OC(F)(F)C(F)(F)C(F)(F)C(F)(F)F`: “inactive”.
In the case of `CCCCc1oc2ccccc2c1C(=O)c1cc(I)c(OCCN(CC)CC)c(I)c1`, in [2], the outcome was inactive.
Consider `NCCN`, for which the AC50 in assay [1] is 4.18 µM (active). For the same compound, the result in [2] was inactive.
`OCC(F)(F)C(F)(F)C(F)(F)C(F)(F)C(F)(F)C(F)(F)C(F)(F)C(F)(F)C(F)(F)C(F)(F)C(F)(F)F`: the outcome in assay [1] was inactive.
For the compound `CCCCCCCCCCCC`, the outcome in assay [1] and in assay [2] was inactive.
Take `O=C(CC(=O)C(F)(F)C(F)(F)C(F)(F)F)c1cccs1`: the AC50 in [1] was 13.5 µM (active).
Regarding `Cc1cc(C(C)(C)C)c(O)c(C(C)(C)C)c1`, the outcome in assay [1] and in assay [2] was inactive.
On to `Cc1cc(Cc2cc(C)cc(C(C)(C)C)c2O)c(O)c(C(C)(C)C)c1`, for which the result in assay [1] and in [2] was inactive.
As for `C[C@]12CC[C@@H]3c4ccc(O)cc4CC[C@H]3[C@@H]1C[C@@H](O)[C@@H]2O`, the call in [16], in assay [17], in assay [18], in [19] and in assay [14] was inactive. Moreover, in the assay with PGR (gene 5241), the half-maximal activity concentration (AC50) was 17.1 µM (active).

(Values after PubChem BioAssay (EPA / NIEHS).)
